This note sets out measurements from the supplement of paper PMC7411640.

This experiment concerns MDA-MB-468. Nature of the experiment: phospho-S6 immunofluorescence (DAPI-normalised), per-plate z-score; higher = higher phospho-S6 signal (less pathway suppression). To be noted: 24 h. The procedure:
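GPCR-targeted compound library (MedChemExpress HY-L006) tested on MDA-MB-468 PTEN-null TNBC cells in 384-well plates at 0.1, 1 or 10 uM, combined with vehicle, GDC0941 450 nM or lapatinib 1 uM, for 24 h. Phospho-S6 (S240/244) immunofluorescence normalised to DAPI and expressed as a per-plate z-score; values are the mean of biological triplicates.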

Where a name gives a salt, the structure may show the parent alone.

For the molecule `C[C@H]1CNCCc2ccc(Cl)cc21` [Lorcaserin (Hydrochloride)] (compound 10 µM), the “phospho-S6 immunofluorescence (z-score)” value (co-treatment: GDC0941 450 nM) is -1, the “phospho-S6 immunofluorescence (z-score)” value (co-treatment: lapatinib 1 uM) was -0.25 and the “phospho-S6 immunofluorescence (z-score)” value (co-treatment: vehicle) was -0.95.
On to `Cc1cccc(Cc2c[nH]cn2)c1C` [Detomidine (hydrochloride)] (compound 10 µM), for which the “phospho-S6 immunofluorescence (z-score)” value (co-treatment: GDC0941 450 nM) was -1, the “phospho-S6 immunofluorescence (z-score)” value (co-treatment: lapatinib 1 uM) was 0.28 and the “phospho-S6 immunofluorescence (z-score)” value (co-treatment: vehicle) was determined as 0.19.
For the molecule `O=C(O[C@H]1C[N+]2(CCCOc3ccccc3)CCC1CC2)C(O)(c1cccs1)c1cccs1` [Aclidinium (Bromide)] (compound 10 µM), the “phospho-S6 immunofluorescence (z-score)” value by setting is: (co-treatment: GDC0941 450 nM) 0.75; (co-treatment: lapatinib 1 uM) 1.09; (co-treatment: vehicle) -0.87.
As for `CN(C)CCN(C)CCc1ccc(Cl)c(Cl)c1` [BD-1047 (dihydrobromide)] (compound 10 µM), the “phospho-S6 immunofluorescence (z-score)” value (co-treatment: GDC0941 450 nM) was found to be 0.39, the “phospho-S6 immunofluorescence (z-score)” value (co-treatment: lapatinib 1 uM) is -1.41 and the “phospho-S6 immunofluorescence (z-score)” value (co-treatment: vehicle) was -0.85.
Turning to `CN1CCC(c2c[nH]c3ccc(O)cc23)CC1` (compound 10 µM), the “phospho-S6 immunofluorescence (z-score)” value (co-treatment: GDC0941 450 nM) amounted to 0.22, the “phospho-S6 immunofluorescence (z-score)” value (co-treatment: lapatinib 1 uM) came out at 0.55 and the “phospho-S6 immunofluorescence (z-score)” value (co-treatment: vehicle) was 0.06.
As for `Cc1ncc(CN2CC=C(c3ccccc3)CC2)c(N)n1` [Ro 10-5824 (dihydrochloride)] (compound 10 µM), the “phospho-S6 immunofluorescence (z-score)” value is, setting by setting: (co-treatment: GDC0941 450 nM) -1.36; (co-treatment: lapatinib 1 uM) -1.65; (co-treatment: vehicle) 0.42.
For the molecule `CCN(CC)C(=O)c1ccc(C2=CC3(CCNCC3)Oc3cccc(O)c32)cc1` (compound 10 µM), the “phospho-S6 immunofluorescence (z-score)” value (co-treatment: GDC0941 450 nM) came to 0.32, the “phospho-S6 immunofluorescence (z-score)” value (co-treatment: lapatinib 1 uM) was -0.78 and the “phospho-S6 immunofluorescence (z-score)” value (co-treatment: vehicle) was 0.88.
For the molecule `Cc1cccc(C(C)c2c[nH]cn2)c1C` (centres undefined) [Medetomidine (hydrochloride)] (compound 10 µM), the “phospho-S6 immunofluorescence (z-score)” value is 0.08 (co-treatment: GDC0941 450 nM), 0.79 (co-treatment: lapatinib 1 uM) and 0.41 (co-treatment: vehicle).
In the case of `CCC(COC(=O)c1cc(OC)c(OC)c(OC)c1)(c1ccccc1)N(C)C` (centres undefined) [Trimebutine (maleate)] (compound 10 µM), the “phospho-S6 immunofluorescence (z-score)” value by setting is: (co-treatment: GDC0941 450 nM) 1.12; (co-treatment: lapatinib 1 uM) 1.5; (co-treatment: vehicle) 0.51.
The matching figures for `C[C@@H]1CN(Cc2ccc(F)cc2)CCN1C(=O)COc1ccc(Cl)cc1NC(N)=O` (compound 10 µM): -3.5, -6.96 and -8.26.
The matching figures for `COc1ccc2[nH]cc(C3=CCNCC3)c2c1` (compound 10 µM): -0.19, -2.58 and -0.11.
For the molecule `O=Cc1cn(Cc2ccc(Cl)cc2)c2ccccc12` [Oncrasin-1] (compound 10 µM), the “phospho-S6 immunofluorescence (z-score)” value by setting is: (co-treatment: GDC0941 450 nM) -3.49; (co-treatment: lapatinib 1 uM) -7.38; (co-treatment: vehicle) -9.12.
The corresponding values for `CSCC[C@H](NC(=O)[C@H](Cc1ccccc1)NC(=O)CNC(=O)CNC(=O)[C@@H](N)Cc1ccc(O)cc1)C(=O)O` (compound 10 µM) are -0.41, -0.12 and -0.05.
